From PubChem
ELG1 DNA repair: inhibitors of ELG1-dependent DNA repair in HEK293T cells. AID 504467. Potency, µM (doses to about 46.1 µM), actives largely listed as inhibitors. actives 2.3% (n = 330,000). HEK293T ELG1-luciferase reporter, luminescence, 16 h; DNA damage induced by 5-fluorouridine; note: nearly all actives have a fitted effect of over 55% in size
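HEK293T cells expressing luciferase-tagged ELG1 (2,000/well) received 5-Fluorouridine plus compound or DMSO for 16 hr at 37 °C. Luciferase was read by ONE-Glo luminescence after 30 min at room temperature.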
KB-V1 cytotox: kills drug-selected multidrug resistant KB-V1 cells; Potency, µM (series often up to 46.1 µM), hits mostly cytotoxic; actives 3.4% (n = 400,000); KB-V1 MDR cells viability, CellTiter-Glo, 72 h; note: nearly all actives have a fitted effect of over 60% in size
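KB-V1 MDR subline cells in DMEM (phenol-red free, 10% FBS) exposed to compounds in qHTS concentration series for 72 h at 37 degrees C. Viability read by CellTiter-Glo luminescence; concentration-effect curves fitted after normalization and correction.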
KB-3-1 tox: KB-3-1 parental cell cytotoxicity | KB-3-1 viability, CellTiter-Glo ATP luminescence, 72 h | Potency, µM (titrated, usually from 46.1 µM), hits mostly cytotoxic | actives 1.4% (n = 400,000) | AID 1347075; note: nearly all actives have a fitted effect of over 60% in size
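Luminescent ATP read-out (CellTiter-Glo) measures survival of drug-naive KB-3-1 cells after 72 h compound exposure at 37 °C. Titration series was screened from lowest to highest concentration, with DMSO vehicle plates as background controls.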
MCF10A rerep: DNA re-replication induction in MCF 10a cells. MCF 10A DNA re-replication, Hoechst nuclear intensity, 48 h. Potency, µM (doses to about 46.1 µM), actives largely listed as activators. actives 2.9% (n = 350,000). AID 624296; note: nearly all actives have a fitted effect of over 50% in size
SW480 rerep: inducers of DNA re-replication in SW480 colon cancer cells. SW480 DNA re-replication, Hoechst DNA content imaging, 48 h. Potency, µM (doses to about 46.1 µM), most hits filed as activators. actives 1.8% (n = 340,000). AID 624297; note: nearly all actives have a fitted effect of over 55% in size
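Cells (250 per well) received 23 nL compound or DMSO by pin tool and were kept 48 hr at 37 C, 5% CO2. Nuclei were then stained with Hoechst for 40 min and scanned for DNA content.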
A number is an active result; i = inactive; ? = inconclusive; nt = no result shown; ! = a repeat was not active; [ ] = another dose, or the depositor's remark. Sampled rows, rich in hits. Any-hit rate of the full collection: about 8.1%. Calls come from the whole dose curve; as a rule, active = well fitted curve in the direction sought with a large enough effect; inconclusive = small, poorly fitted or top-dose-only effect, or another doubt; inactive = no such curve, though single readings can be large; an effect the other way counts as inactive or inconclusive.

SMILES	ELG1 DNA repair	KB-V1 cytotox	KB-3-1 tox	MCF10A rerep	SW480 rerep
COc1ccc2[nH]c3c(=O)n(Cc4ccc(C(=O)N5CCC(C(N)=O)CC5)cc4)c(=S)[nH]c3c2c1	8.2µM	i	i	?	i
Cc1cccc(C)c1OCc1cc(C(=O)NCC2CC2)no1	i	i	i	i	i
CCOC(=O)c1nnc2c(-c3ccc(Cl)cc3)c(C)nn2c1C	nt	?	i	nt	nt
O=C(c1ccoc1)N1CCCC(N2CCN(c3cccc(Cl)c3)CC2)C1 (centres undefined)	i	i	i	i	i
O=C(CSc1nnc(-c2c[nH]c3ccccc23)o1)N(Cc1ccccc1)c1ccc(F)cc1	20.6µM	11.6µM	i	i	i
CC(NC(=O)c1ccc2ccccc2n1)c1ccc(Br)cc1 (centres undefined)	i	i	?	23µM	?
COc1cc2oc(=O)cc(-c3cccc(-c4ccc(C(F)(F)F)cc4)c3)c2c(OC)c1OC	i	i	i	?	i
CCOC(=O)c1c(NC(=S)N2CCN(C)CC2)sc(C)c1-c1ccccc1	i	i	i	26µM	?
CCOC(=O)N1CCN(C(=O)c2ccc(S(=O)(=O)Nc3ccc(C)cc3)cc2)CC1	?	10µM	7.3µM	i	i
O=C(Nc1cc(Br)c(O)c(Br)c1)c1cccc(NC(=O)c2ccco2)c1	i	i	i	0.731µM	i
COc1ccc(C(=O)NC2CCCc3ccccc32)cc1[N+](=O)[O-] (centres undefined)	i	5.8µM	?	?	?
Cn1c(-c2ccccc2)c(C#Cc2ccc(N)cc2)c2ccccc21	i	i	i	12µM	9.2µM
FC(F)(F)c1nc(NCC2CCCO2)c2nnn(Cc3ccccc3Cl)c2n1 (centres undefined)	i	i	i	i	i
CCOc1ccc(C(C)C)cc1S(=O)(=O)Nc1ccc(Cl)cn1	i	i	i	i	i
O=C(CNC(=O)c1ccccc1F)NCCN1C(=O)S/C(=C\c2ccc3c(c2)OCO3)C1=O	i	i	i	i	?
O=C(NN=Cc1cc(Cl)ccc1[N+](=O)[O-])c1ccco1	nt	15µM	i	i	i
CCc1ccc(-n2c(SCC(=O)N3CCC(C(=O)O)CC3)nnc2-c2ccncc2)cc1	i	i	i	i	i
Cc1onc(-c2ccccc2Cl)c1C(=O)N/N=C(\N)COc1ccc(Cl)cc1	i	15µM	?	i	i
Cc1ccc(OCC(=O)Nc2ccc(S(=O)(=O)Nc3onc(C)c3C)cc2)cc1	i	i	i	i	i
CCN(CC)S(=O)(=O)c1ccc(NC(=O)c2ccc(OCC3CCCO3)cc2)cc1 (centres undefined)	?	15µM	i	?	i
Cc1c(C(=O)NCc2cccnc2)oc2ccc(S(=O)(=O)N3CCCCCC3)cc12	18.4µM	5.17µM	?	i	i
S=C(NN=C(c1ccccc1)c1ccccn1)N(Cc1ccccn1)Cc1ccccn1	nt	i	?	?	?
Cc1cc(OCC(=O)Nc2ccc(Br)cc2)cc2c1C(=O)CC(C)(C)O2	15µM	i	i	?	?
Cc1cc(C=CC#N)cc(C)c1Nc1nc(Nc2ccc3c(c2)OCO3)c2[nH]cnc2n1	nt	?	18.4µM	nt	nt
CCn1c(SCC(=O)NCc2cccs2)nnc1-c1ccncc1	i	i	i	i	i
SMILES	ELG1 DNA repair	KB-V1 cytotox	KB-3-1 tox	MCF10A rerep	SW480 rerep
Cc1ccc2nc3c(cc(C(=O)NCC4CCCO4)c(=N)n3C3CCCC3)c(=O)n2c1 (centres undefined)	i	?	i	?	i
O=C(O)CSc1nc(-c2ccccc2)c(-c2ccccc2)[nH]1	i	i	i	i	i
CCOc1ccc(C(=O)N(CN2CCCC2=O)c2ccccc2)cc1	i	i	i	i	i
OCc1cc(Br)ccc1OCc1nc2ccccc2s1	?	5.2µM	i	i	i
COc1ccc(Cn2c(C)c(C)c(C#N)c2NC(=O)Nc2cccc(C)c2)cc1	i	i	i	?	i
CCOC(=O)c1c(C)[nH]c(C(=O)OCC(=O)N2c3ccccc3CC2C)c1C (centres undefined)	?	?	i	i	i
O=C(CCN(CCO)Cc1ccccc1)Nc1ccc(Br)cc1	i	15µM	i	i	i
CCCCN1CC(COCc2ccccc2)Oc2cccc(OCCN3C(=O)[C@@H]4[C@H](C3=O)C3C=C[C@H]4C3)c2S1(=O)=O (some centres undefined)	nt	15µM	?	?	i
S=C(Nc1cccc(Cl)c1)Nc1cccc2cnccc12	?	23.1µM	18.4µM	?	i
COc1ccc(OC)c(CCNC(=O)c2ccc3c(=O)[nH]c4c(C(=O)NC(C)C)sc(=S)n4c3c2)c1	10µM	i	i	?	i
CCCCn1c(-c2csc(C(C)C)c2)n[nH]c1=S	i	23µM	i	i	i
COc1ccc(-c2cc(-c3nnc(COC(=O)CC4CC5CCC4C5)o3)c3ccccc3n2)cc1OC (centres undefined)	18µM	9.2µM	?	?	2.6µM
COC(=O)c1c(C)[nH]c(C(=O)C(C)OC(=O)C2CC2C)c1C (centres undefined)	i	i	i	i	i
CCN(CC)c1ccc(/C=N/NC(=S)NCc2ccco2)cc1	?	?	18µM	?	?
CN(C)c1ccc(C=c2c3ccccc3n3c2c2ccccc2[n+]3C)cc1	nt	?	5.17µM	?	13µM
Cc1ccc(-c2ccc(=O)[nH]n2)cc1	i	?	i	i	i
CN(C)CC1CCC/C(=C\c2ccc(OC(=O)/C=C/c3ccccc3)cc2)C1=O (centres undefined)	nt	?	?	i	?
COc1ccc(-c2cc(C(=O)Nc3ccc(O)cc3)c3ccccc3n2)cc1OC	?	i	i	i	i
O=C(/C=C/c1ccco1)Oc1cc(Br)cc(/C=N/NC(=O)c2ccccc2O)c1	?	?	?	?	0.731µM
Cc1ccc(N(CC(=O)NCc2ccccn2)S(=O)(=O)c2ccccc2)cc1C	i	?	i	i	i
COc1ccc(C(=O)Nc2ccc(Cl)c(S(=O)(=O)Nc3ccccc3OC)c2)cc1	?	2.3µM	?	i	i
CCOc1ccc2[nH]c3c(N4CCN(c5ccccn5)CC4)ncnc3c2c1	16µM	i	?	i	?
COC(=O)Nc1ccc(Cn2cc(C(F)(F)F)ccc2=O)cc1	i	i	i	i	i
CC(C)(C)C(=O)Cn1ncc(Br)c(Br)c1=O	?	i	10µM	5.8µM	7.3µM
Cc1ccc[n+](C(C(=S)NCc2ccco2)=C([O-])c2ccccc2Cl)c1	nt	20.6µM	i	i	i
COc1ccc2ncc(S(=O)(=O)c3ccccc3)c(N3CCN(c4ccccc4)CC3)c2c1	16.4µM	i	i	i	i
C[n+]1ccnc2ccccc21	nt	10µM	4.1µM	nt	nt
CCOC(=O)c1ccc(N[C@@H]2CCN3C(=O)c4ccccc4[C@@H]3C[C@H]2O)cc1	?	i	i	i	?
